Bioassay records (PubChem BioAssay)
Mac1 fbg inh: inhibitors of human CD11b/CD18 binding to fibrinogen; inhibition, % at 10 µM; P05107+P11215; AID 1497; K562 CD11b/CD18 adhesion to fibrinogen, ATPlite luminescence; Mn2+ added to activate the integrin; hit rate 0.54% among 93,000;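 active = primary inhibition of 50% or more at 10 µM, then 40% or more on retest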
CYP2C19 inhib: human CYP2C19 inhibition. CYP2C19 Supersomes, luciferin-H EGE luminescence, 30 min. hit rate 21% among 96,000. inhibition, % at 5 µM. AID 778. P33261;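 active = CYP2C19 inhibition above a set limit at 5 µM in the primary screen, cut at about 50% in these data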
Target sequence (P33261 whole entry, looked up): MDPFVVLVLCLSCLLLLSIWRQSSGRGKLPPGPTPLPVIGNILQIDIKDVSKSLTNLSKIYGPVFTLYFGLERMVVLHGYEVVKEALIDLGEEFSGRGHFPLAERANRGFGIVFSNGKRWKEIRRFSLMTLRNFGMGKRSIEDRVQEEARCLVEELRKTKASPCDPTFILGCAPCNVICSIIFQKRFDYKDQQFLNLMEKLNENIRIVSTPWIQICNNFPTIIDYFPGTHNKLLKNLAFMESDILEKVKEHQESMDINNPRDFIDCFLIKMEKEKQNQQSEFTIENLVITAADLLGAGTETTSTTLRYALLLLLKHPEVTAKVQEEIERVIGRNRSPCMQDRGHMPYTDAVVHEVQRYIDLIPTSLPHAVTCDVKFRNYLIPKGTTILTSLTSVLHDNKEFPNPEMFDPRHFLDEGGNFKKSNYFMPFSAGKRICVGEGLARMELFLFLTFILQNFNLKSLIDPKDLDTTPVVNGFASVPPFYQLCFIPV
CYP2C9 act: activators of human CYP2C9; P11712; recombinant CYP2C9, luciferin-H conversion, luminescence; stronger effect = higher value; factor 1 = untreated enzyme, 0 = blocked; activation factor at 5 µM; hit rate 1.4% among 96,000; AID 1024;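 active = activation factor of 2 or more for CYP2C9 at a 5 µM dose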
CD11b adhes enh: CD11b/CD18-fibrinogen binding enhancement; P05107+P11215; K562 CD11b/CD18 adhesion to fibrinogen, ATPlite luminescence; activation, % at 10 µM; hit rate 0.07% among 93,000; AID 1499;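 active = 10 µM primary screen giving 50% or more activity, confirmed by 40% or more on retest at that dose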
CYP2C9 inh: inhibitors of human CYP2C9; hit rate 20% among 96,000; inhibition, % at 5 µM; P11712; CYP2C9 Supersomes, luciferin-H conversion, luminescence;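 active = blocking of liver enzyme CYP2C9 beyond about 50% at 5 µM, limit read from the data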
CYP2C19 activ: activators of human cytochrome P450 2C19; activation factor at 5 µM; recombinant CYP2C19, luciferin-H EGE luminescence; stronger effect = higher value; 0 = fully inhibited enzyme, 1 = untreated enzyme; AID 1025; P33261; 96,000 tested, under 10 active;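 active = activation factor of at least 2 at 5 µM in the primary screen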
Hits are given with their value; . = inactive; / = not tested or not shown. Hits are enriched below; roughly 28% of the tested compounds scored in any of these assays.

SMILES	Mac1 fbg inh	CYP2C19 inhib	CYP2C9 act	CD11b adhes enh	CYP2C9 inh	CYP2C19 activ
CC1CCCN(C(=O)C2CCN(S(=O)(=O)c3cccc4cccnc34)CC2)C1 (stereo unspecified)	.	.	3.3	.	.	.
Cc1occc1-c1nnc(SCC(=O)c2ccc(Cl)cc2)n1C	.	85.1	.	.	.	.
N#CC1C(=O)NC(N2CCN(c3ccccc3)CC2)=NC12CCCCC2 (stereo unspecified)	.	.	.	.	.	.
O=S(=O)(N1CCOCC1)n1nnc2ccccc21	.	.	.	.	.	.
O=C(c1ccc(Br)s1)N1CCCC1	.	.	.	.	.	.
CCc1ccccc1NC(=O)c1cc(-c2cccc(O)c2)on1	.	.	4.8	.	.	.
O=C(Cc1ccc(F)cc1)c1ccc(O)cc1O	.	53	.	.	.	.
FC(F)(F)c1cccc(NC(=S)N2CCN(c3cccc(C(F)(F)F)c3)CC2)c1	.	.	.	.	.	.
O=C(Nc1cccc2ccccc12)c1ccc(Br)o1	.	.	.	.	.	.
COc1ccc(C)cc1C(=O)CCC(=O)Nc1ccccc1N1CCOCC1	.	81	.	.	82	.
Cc1onc(-c2ccccc2)c1C(=O)Nc1sc2c(c1C(N)=O)CCC2	.	.	.	.	.	.
CCOc1ccc(N(CC(=O)NC2CCCC2)C(=O)CCC(=O)Nc2ccccn2)cc1	.	.	.	.	.	.
O=C1CC(NCc2ccc3c(c2)OCO3)C(=O)N1CCc1ccccc1 (stereo unspecified)	.	75	.	.	.	.
COc1ccc(CCNC(=O)c2cc3sc(Cl)cc3n2C)cc1OC	.	69.0	.	.	73.8	.
CCOC(=O)C1CCN(C(=O)CN(c2ccc3c(c2)OCO3)S(C)(=O)=O)CC1	.	.	.	.	.	.
Cc1ccc(CNS(=O)(=O)c2ccc(C(C)(C)C)cc2)n1C	/	73.2	.	.	.	.
C=CCn1c(=N)n(CC(=O)OCC)c2ccccc21	.	.	.	.	.	.
CCOC(=O)c1cccc(NC(=O)CSc2nc(N)cc(N)n2)c1	.	64.1	.	.	77.6	.
c1coc(-c2nnc3sc(Cc4cccs4)nn23)c1	.	68.6	.	.	54.7	.
CCCC1=NN(C(=O)Cc2ccc(OC)cc2)C(O)(C(F)(F)F)C1 (stereo unspecified)	.	/	/	.	/	/
COc1ccccc1CNC(=O)c1ccccc1N	.	53	.	.	.	.
COC(=O)c1c(C)[nH]c(C(=O)CSc2ccc(Cl)cc2)c1C	.	.	.	.	68	.
COc1ccc(-c2noc(-c3ccccc3Cl)n2)cc1OC	.	.	.	.	.	.
CC(C)=CCC(C)(C)C1OCCN1C(=O)c1ccccc1 (stereo unspecified)	.	71	.	.	.	.
CCCN(CCC)C(=O)Cn1c(=O)n(CCCCC(=O)NCc2ccco2)c(=O)c2ccccc21	.	.	.	.	69	.
SMILES	Mac1 fbg inh	CYP2C19 inhib	CYP2C9 act	CD11b adhes enh	CYP2C9 inh	CYP2C19 activ
O=[N+]([O-])c1ccc(Sc2ccc(Cl)c(Cl)c2)nc1	.	.	.	.	.	.
COc1ccc2nc(N3C(=O)CC(Cc4cc(C)cc(C)c4)C3=O)sc2c1 (stereo unspecified)	.	.	.	.	.	.
O=C(CSc1nc2nc(-c3cccs3)cc(C(F)(F)F)c2c(=O)[nH]1)NCc1ccco1	.	.	.	.	72	.
CCc1ccc(OCC(=O)NCCOc2ccccc2)cc1	.	.	.	.	50	.
O=C(NC(NC(=O)c1ccccc1)c1ccccc1)c1ccccc1	.	.	.	.	.	.
COc1ccc(-n2nnc3c(=O)n(Cc4cccc(C)c4)cnc32)cc1	.	.	.	.	55.8	.
CCSc1nnc(NC(=O)C(C)Sc2nc3ccccc3[nH]2)s1 (stereo unspecified)	.	/	/	.	/	/
O=C(c1cc2nc(-c3ccco3)cc(C(F)(F)F)n2n1)N1CCN(Cc2ccccc2)CC1	.	.	.	.	63.8	.
O=C(CSc1nnnn1-c1ccc2c(c1)OCO2)NCc1ccccc1	.	92	.	.	.	.
CC(C)OC(=O)CSc1nnc2n1C(C)(C)Cc1ccccc1-2	.	.	.	.	53	.
O=C(OC(C(=O)NCC1CCCO1)c1ccccn1)c1cccs1 (stereo unspecified)	.	.	.	.	.	.
Cc1nc(-c2cccnc2)sc1C(=O)Nc1cccc(C(F)(F)F)c1	/	.	.	/	.	.
O=c1c2cccc3c2c(nn1-c1ccccc1)-c1ccccc1-3	.	.	.	.	.	.
CC(C)=CC/C=C1\CCC(C(=O)O)C(C(=O)O)C1 (stereo unspecified)	.	.	.	.	.	.
COc1ccc(-n2c(-c3ccccc3)nnc2-c2ccc(Cl)cc2)cc1	.	.	.	.	.	.
CCOC(=O)CCCNC(=O)COc1ccccc1C#N	.	.	.	.	.	.
N#C/C(=C\c1c(N2CCC(C(N)=O)CC2)nc2ccccn2c1=O)S(=O)(=O)c1ccccc1	.	.	.	.	79	.
CC(=O)Nn1cnc2c(c1=O)C1(CCCC1)Cc1ccccc1-2	.	88.5	.	.	61.5	.
O=C(N/N=C/c1ccc2c(c1)OCO2)c1ccc(Br)o1	.	/	/	.	/	/
COc1ccccc1-c1nnc(NC(=O)c2ccc(S(=O)(=O)N(C)C)cc2)o1	.	.	.	.	.	.
CCc1nnc(NC(=O)C(NS(=O)(=O)c2ccc3c(c2)OCCO3)C(C)C)s1 (stereo unspecified)	.	94.6	.	.	89.6	.
CCC(/C=N/NC(=O)C1COc2ccccc2O1)CC (stereo unspecified)	.	/	/	.	/	/
CCCCN(CCCC)CCNC(=O)CNC(=O)c1cccs1	.	.	.	.	.	.
CCOc1ccc2nc(NS(C)(=O)=O)sc2c1	.	.	.	.	.	.
Fc1ccc(-c2nnn(Cc3nc4ccccc4s3)n2)cc1	.	89	.	.	.	.
SMILES	Mac1 fbg inh	CYP2C19 inhib	CYP2C9 act	CD11b adhes enh	CYP2C9 inh	CYP2C19 activ
CCCCN(C)S(=O)(=O)c1ccc(C(=O)Nc2nnc(-c3cccs3)o2)cc1	/	.	.	/	.	.
Cc1nc2ncnn2c(C)c1CCC(=O)O	.	.	.	.	.	.
CCCCOC(=O)c1ccc(NS(=O)(=O)c2cc(-c3nnnn3CC)ccc2OC)cc1	.	.	.	.	71.2	.
COC(=O)c1sccc1NC(=S)N1CCC(C)CC1	.	.	.	.	.	.
CCOc1ccc(NC(=S)N(Cc2ccc(N(C)C)cc2)Cc2ccco2)cc1	/	.	.	/	63	.
COc1ccc(CCNC2=C(Cl)C(=O)N(CCc3ccccc3)C2=O)cc1OC	.	60	.	.	58	.
CCn1cc(Br)c(C(=O)NC(C)c2ccccc2)n1 (stereo unspecified)	.	.	.	.	.	.
